This is part of a sample that, as a whole, favours compounds with a hit. Of some 83,000 tested, about 20% had one in any assay.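 Single-concentration screen, 48 h exposure, 96-well plates. Endpoint: percent growth. Below 10 = active.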 Unmarked numbers belong to inactive results. Active and inactive are the calls of the source.

Common to all, as to experiment: NCI-60 one-dose screen, 48 h (100 = growth as untreated, 0 = no growth, -100 = all killed)
Holding throughout (conditions): 10 µM unless noted

In assay [1] the test system is SR leukemia.
Assay [2] has as its system RPMI-8226 leukemia.
Assay [3] concerns OVCAR-8 ovarian.
Assay [4] concerns OVCAR-5 ovarian.
The subject of assay [5] is OVCAR-4 ovarian.
Assay [6] concerns SK-OV-3 ovarian.
Assay [7] relates to IGROV1 ovarian.
In assay [8] the test system is OVCAR-3 ovarian.
Assay [9] has as its system HS 578T breast.
The test system of assay [10] is NCI/ADR-RES ovarian.

Consider `Cc1ccc(NC2=C(Cl)C(=O)c3nc(C)ccc3C2=O)c(C)c1`, for which the growth was 10.3% in [1]; -10.4% (active) in assay [2]; 28.3% in assay [3]; -1.15% (active) in assay [4]; -96.5% (active) in [5]; 117% in [6]. Also, the growth was -58.8% (active) in [7], -98.6% (active) in assay [8], 6.94% (active) in assay [9] and 4.37% (active) in assay [10].
As for `Cc1ccc(-c2cc3nc(C(Cl)Cl)nc(-c4ccc(S(=O)(=O)N(C)C)cc4)n3n2)cc1`, the growth in assay [1] is 68.7%; in assay [2] it was 86.9%; in [3], 65.5%; in assay [4], 106%; in assay [5], 94.3%; in assay [6], 101%. The growth in assay [7] is 95%; in [8] it was 108%; in assay [9], 105%; in assay [10] it was 78.8%.
With `O=C(CSc1nc2ccccc2c(=O)n1-c1ccccc1)Nc1ccc(S(=O)(=O)Nc2nccs2)cc1`, the growth in [1] was 65%; in [2], 36.8%; in [3], 89.7%; in assay [4], 56.9%; in assay [5], 77.5%; in assay [6], 103%. Further, the growth in assay [7] is 83%; in assay [8], 38.9%; in [9], 60.3%; in assay [10], 98.3%.
Regarding `Clc1ccc(CSc2nnc(-c3ccc(Cl)cc3)n2-c2ccccc2)cc1`, the growth in assay [1] is 91.7%; in assay [2], 94.4%; in assay [3], 46.3%; in assay [4], 104%; in assay [5], 16%; in assay [6], 48.3%. The growth in assay [7] is 75.9%; in [8] it was 101%; in assay [9], 43.7%; in assay [10] it was 54.2%.
For `O=S(=O)(NCCCNc1nccc(-c2[nH]c(-c3ccccc3)nc2-c2ccc(F)c(O)c2)n1)c1ccc(C(F)(F)F)cc1`, the growth was 1.01% (active) in assay [1]; 16.2% in [2]; 69.7% in [3]; 136% in [4]; 67.8% in assay [5]; 78.4% in assay [6]. Moreover, the growth in [7] is 63.1%; in [8], 33.6%; in assay [9], 48.9%; in assay [10] it was 89%.
As to `Cc1[nH]c(C(=O)Nc2ccccc2OCc2cccc(C(=O)NC3CCCNC3)c2)c(Cl)c1Cl` (stereo not given), the growth in assay [1] is -30.5% (active); in [2] it was -19.1% (active); in assay [3], -44.3% (active); in assay [4], -87.8% (active); in [5], -73.4% (active); in [6], 108%. Further, the growth in [7] is -71.3% (active); in [8] it was -85.7% (active); in [9], 93%; in assay [10], -2.67% (active).
`CC1=C(C)C(=O)C(Nc2ccc3c(c2)OCCO3)=C(Br)C1=O`: the growth was 77.6% in assay [1]; 100% in [2]; 100% in assay [3]; 108% in assay [4]; 66.8% in assay [5]; 93.9% in assay [6]. The growth is 102% in [7], 109% in assay [8], 97.3% in [9] and 97.3% in assay [10].
`CS(=O)(=O)c1ccc(/C(=N/N=C(N)N)c2ccc(F)cc2)cc1`: the growth is 24.1% in assay [1]; 91.4% in assay [2]; 98.4% in [3]; 115% in assay [4]; 101% in assay [5]; 108% in assay [6]. Besides, the growth in assay [7] is 110%; in [8], 95.6%; in assay [9], 93.4%; in assay [10], 95.7%.
For `CSc1ccc(/C(=N/N=C(N)N)c2ccc(F)cc2)cc1`, the growth in [1] is -13.8% (active); in [2] it was 5.69% (active); in [3], 11.9%; in assay [4], 43.9%; in [5] it was 57%; in assay [6], 45.3%. For the same compound, the growth in assay [7] is 39.9%; in assay [8], 27.5%; in [9] it was -1.22% (active); in assay [10], 4.1% (active).
With `NC1CC2(CCN(c3cnc(C(=O)Nc4cc(F)cc5cccnc45)cn3)CC2)C1`, the growth in assay [1] was 3.71% (active); in assay [2] it was 61.1%; in assay [3] it was 94.6%; in assay [4], 85.9%; in assay [5] it was 95.2%; in [6], 107%. Further, the growth in assay [7] was 64.8%; in [8], 85.2%; in assay [9], 94.2%; in [10], 89.2%.
On to `CCC(=C(c1ccc(OCCN(C)C)cc1)c1ccc(OCCN(C)C)cc1)c1ccc(Cl)cc1`, for which the growth in assay [1] was -43% (active); in [2], -43.8% (active); in assay [3], -21.5% (active); in [4] it was -48.7% (active); in [5], -20.1% (active); in assay [6] it was 95.5%. For the same compound, the growth in [7] is -76.8% (active); in assay [8] it was -34.8% (active); in assay [9] it was -36.1% (active); in assay [10], -25.7% (active).
As for `N#Cc1cnc2ccc(-c3cnc4n[nH]nc4c3)cc2c1N1CCc2cc(F)c(Cl)cc21`, the growth is 3.77% (active) in [1]; 15.8% in assay [2]; 16.7% in assay [3]; 31.6% in [4]; -16.9% (active) in [5]; -0.177% (active) in [6]. Also, the growth was -8.77% (active) in assay [7], 26.2% in assay [8], -10.7% (active) in assay [9] and 45% in assay [10].
`Oc1[nH]c2ccc(Cl)cc2c1N=Nc1nc(N=Nc2c(O)[nH]c3ccc(Cl)cc23)nc(N2CCOCC2)n1`: the growth is 29.2% in assay [1]; 36.4% in assay [2]; 50.1% in assay [3]; 95.1% in assay [4]; 78.7% in assay [5]; 55.5% in [6]. In addition, the growth in assay [7] is 55%; in assay [8], 52.7%; in assay [9], -7.82% (active); in [10], 98.1%.

(Values after PubChem BioAssay (NCI).)
